From PubChem BioAssay (Tox21)
Records with an inconclusive call do not appear. Activity calls are given as the source filed them. Calls follow the shape of the dose curve; as a rule, active = well fitted curve in the direction sought with a large enough effect in the repeat runs; inconclusive = weak or mixed curves; inactive = no such curve, though single readings can be large; an effect the other way counts as inactive or inconclusive.

Test: qHTS assay to identify small molecule agonists of the RXR signaling pathway - cell viability counter screen (AID 1159529); also: nearly all actives have a fitted effect of over 50% in size;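 as to activity change, negative = cytotoxicity: HEK 293T cells carrying an RXR-alpha UAS beta-lactamase reporter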
Details: RXR-alpha-bla HEK293T viability, CellTiter-Glo, 16 h; series mostly up to 76.8 µM; activity change, negative = cytotoxicity: at the top concentration
Outline: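 In this parallel viability measure, GeneBLAzer RXR-alpha HEK 293T cells (2% charcoal-stripped FBS) were given a 5 hr preincubation, treated with compounds 16 hr at 37 C, and read by CellTiter-Glo luminescence.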
% is scaled to controls: 0 for no effect and ±100 for the full control effect; potency is read from the fitted curve at half-maximal effect.

| Structure (SMILES) | activity change, negative = cytotoxicity | Potency |
| --- | --- | --- |
| O=C1NC(=O)C(=O)C(=O)N1 | 1.46% (inactive) | – |
| O=C(Cl)OCCOCCOC(=O)Cl | 0.75% (inactive) | – |
| CC(C)(C)N(NC(=O)c1ccc(Cl)cc1)C(=O)c1ccccc1 | -16.8% (inactive) | – |
| CN(C)c1ccc(N=O)cc1 | – | 34.8 µM (active) |
| O=C1CC[C@@]2(O)[C@H]3Cc4ccc(O)c5c4[C@@]2(CCN3CC2CC2)[C@H]1O5 | -0.623% [at 35.3 µM] (inactive) | – |
| N#CC(C#N)=Cc1ccc(O)c(O)c1 | -6.04% [at 35.3 µM] (inactive) | – |
| CCCBr | 11.1% (inactive) | – |
| O=P(OCC(Br)CBr)(OCC(Br)CBr)OCC(Br)CBr (configuration not stated) | -9.38% (inactive) | – |
| COC1=CC(=O)O[C@@H](/C=C/c2ccc3c(c2)OCO3)C1 | -27.1% (inactive) | – |
| CC(Cl)C(=O)O (configuration not stated) | -1.52% (inactive) | – |
| CCOc1cccc(C2(N3CCN(c4ccccc4)CC3)CCC(C)CC2)c1 (configuration not stated) | 0.995% (inactive) | – |
| N#CC1(N=NC2(C#N)CCCCC2)CCCCC1 | -26% (inactive) | – |
| Nc1ccccc1C(=O)OCCc1ccccc1 | -23% (inactive) | – |
| CCC1(CC)C(=O)NC(=O)NC1=O | 0.0745% [at 35.3 µM] (inactive) | – |
| CCOP(=O)(O)C(N)=O | -6.74% (inactive) | – |
| CC(C)(C)NCC(O)c1ccccc1Cl (configuration not stated) | 4.56% [at 35.3 µM] (inactive) | – |

| Structure (SMILES) | activity change, negative = cytotoxicity | Potency |
| --- | --- | --- |
| Cc1cccc(C)c1NC1=NCCCS1 | 0.849% [at 35.3 µM] (inactive) | – |
| COc1ccc2c(c1OC)C(=O)O[C@H]2[C@@H]1c2cc3c(cc2CCN1C)OCO3 | 1.57% [at 35.3 µM] (inactive) | – |
| CCNC(=O)NC(=O)/C(C#N)=N/OC | -1.28% (inactive) | – |
| CCCC[N+](CCCC)(CCCC)CCCC | -4.65% (inactive) | – |
| CCCCCCCCCCCCN=C(N)N | -15.3% [at 2.72 µM] (inactive) | – |
| CCCN(CCOc1c(Cl)cc(Cl)cc1Cl)C(=O)n1ccnc1 | 10% (inactive) | – |
| O=C(O)C(F)(F)C(F)(F)C(F)(F)C(F)(F)C(F)(F)F | 11% (inactive) | – |
| CCC1(C2=NCCN2)Cc2ccccc2O1 (configuration not stated) | 6.28% [at 35.3 µM] (inactive) | – |
| CCN(C(C)=O)c1cccc(-c2ccnc3c(C#N)cnn23)c1 | 8.18% [at 35.3 µM] (inactive) | – |
| CC(C)(c1ccccc1)c1cc(-n2nc3ccccc3n2)c(O)c(C(C)(C)c2ccccc2)c1 | 0.393% [at 35.3 µM] (inactive) | – |
| CC[N+]1(CCOC(=O)C(O)(c2ccccc2)c2ccccc2)CCCCC1 | -0.376% [at 35.3 µM] (inactive) | – |
| CCC[N+](CCC)(CCC)CCC | -0.928% (inactive) | – |
| CCCCC(CC)COC(=O)c1c(Br)c(Br)c(Br)c(Br)c1C(=O)OCC(CC)CCCC (configuration not stated) | -3.25% [at 35.3 µM] (inactive) | – |
| O=C(O)CCCOc1ccc(Cl)cc1Cl | 7.13% (inactive) | – |
| Clc1ccc(Cl)c(Cl)c1 | – | inactive |

Test: qHTS assay to identify small molecule antagonists of the retinoid acid receptor (RAR) signaling pathway - cell viability counter screen (AID 1159551); also: nearly all actives have a fitted effect of over 35% in size
Details: C3RL4 cells viability, ATP luminescence (CellTiter-Glo), 6 h; series mostly up to 92.4 µM; activity change, negative = cytotoxicity: at the top concentration
Outline: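 ATP-based viability, C3RL4 cells, 6 h at 37 C with 1 uM final retinol co-added after compound; luminescence read 30 min post CellTiter-Glo, RT.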

| Structure (SMILES) | activity change, negative = cytotoxicity | Potency |
| --- | --- | --- |
| O=C1NC(=O)C(=O)C(=O)N1 | -0.235% (inactive) | – |
| O=C(Cl)OCCOCCOC(=O)Cl | 0.0949% (inactive) | – |
| CC(C)(C)N(NC(=O)c1ccc(Cl)cc1)C(=O)c1ccccc1 | -0.974% (inactive) | – |
| O=C1CC[C@@]2(O)[C@H]3Cc4ccc(O)c5c4[C@@]2(CCN3CC2CC2)[C@H]1O5 | 3.9% [at 42.5 µM] (inactive) | – |
| N#CC(C#N)=Cc1ccc(O)c(O)c1 | 0.541% [at 42.5 µM] (inactive) | – |
| Oc1cccc(Cl)c1 | -2.04% (inactive) | – |
| CCCBr | -1.34% (inactive) | – |
| O=P(OCC(Br)CBr)(OCC(Br)CBr)OCC(Br)CBr (configuration not stated) | – | inactive |
| C=CCOC(=O)C(C)(C)OC(=O)c1cc(-n2c(=O)cc(C(F)(F)F)n(C)c2=O)ccc1Cl | 0.565% (inactive) | – |
| COC1=CC(=O)O[C@@H](/C=C/c2ccc3c(c2)OCO3)C1 | -1.64% (inactive) | – |
| CC(Cl)C(=O)O (configuration not stated) | -2.6% (inactive) | – |
| CC(C)(C)CC(C)(C)c1ccc(O)cc1 | – | 43.3 µM (active) |
| NC(=O)CF | 5.44% (inactive) | – |
| CCOc1cccc(C2(N3CCN(c4ccccc4)CC3)CCC(C)CC2)c1 (configuration not stated) | 1.72% (inactive) | – |
| N#CC1(N=NC2(C#N)CCCCC2)CCCCC1 | -4.73% (inactive) | – |
| CCC(C)(C)O | -0.916% (inactive) | – |
| CCC1(CC)C(=O)NC(=O)NC1=O | -2.33% [at 42.5 µM] (inactive) | – |
| CCOP(=O)(O)C(N)=O | 0.467% (inactive) | – |
| COc1cc(CC#N)cc(OC)c1OC | 2.19% [at 42.5 µM] (inactive) | – |

| Structure (SMILES) | activity change, negative = cytotoxicity | Potency |
| --- | --- | --- |
| CC(C)(C)NCC(O)c1ccccc1Cl (configuration not stated) | -1.44% [at 42.5 µM] (inactive) | – |
| Cc1cccc(C)c1NC1=NCCCS1 | -2.64% [at 42.5 µM] (inactive) | – |
| COc1ccc2c(c1OC)C(=O)O[C@H]2[C@@H]1c2cc3c(cc2CCN1C)OCO3 | 6.38% [at 42.5 µM] (inactive) | – |
| CCNC(=O)NC(=O)/C(C#N)=N/OC | 4.87% (inactive) | – |
| CCCC[N+](CCCC)(CCCC)CCCC | 0.503% (inactive) | – |
| CCCCCCCCCCCCN=C(N)N | 2.05% [at 3.27 µM] (inactive) | – |
| CCCN(CCOc1c(Cl)cc(Cl)cc1Cl)C(=O)n1ccnc1 | – | inactive |
| O=C(O)C(F)(F)C(F)(F)C(F)(F)C(F)(F)C(F)(F)F | 0.333% (inactive) | – |
| CCC1(C2=NCCN2)Cc2ccccc2O1 (configuration not stated) | 2.81% [at 42.5 µM] (inactive) | – |
| CCN(C(C)=O)c1cccc(-c2ccnc3c(C#N)cnn23)c1 | -0.69% [at 42.5 µM] (inactive) | – |
| CC(C)(c1ccccc1)c1cc(-n2nc3ccccc3n2)c(O)c(C(C)(C)c2ccccc2)c1 | 1.62% [at 42.5 µM] (inactive) | – |
| CCC(=O)O[C@@H]1C=C2CCC3C(CCC4(C)C3CC[C@@H]4OC(=O)CC)C2CC1 (some centres not stated) | 0.395% [at 42.5 µM] (inactive) | – |
| CC[N+]1(CCOC(=O)C(O)(c2ccccc2)c2ccccc2)CCCCC1 | 0.682% [at 42.5 µM] (inactive) | – |
| CCC[N+](CCC)(CCC)CCC | 4.14% (inactive) | – |
| Nc1cccc2ccccc12 | – | inactive |
| CCCCC(CC)COC(=O)c1c(Br)c(Br)c(Br)c(Br)c1C(=O)OCC(CC)CCCC (configuration not stated) | -0.103% [at 42.5 µM] (inactive) | – |
| O=C(O)CCCOc1ccc(Cl)cc1Cl | – | inactive |
| Clc1ccc(Cl)c(Cl)c1 | – | inactive |

Test: qHTS assay to identify small molecule antagonists of the retinoic acid receptor (RAR) signaling pathway (AID 1159552; also: nearly all actives have a fitted effect of over 50% in size)
Details: C3RL4 RARE luciferase reporter, retinol-stimulated, 6 h; series mostly up to 92.4 µM; activity, negative = inhibition: at the top concentration
Outline: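 C3RL4 RARE-luc cells, overnight plating; retinol 1 uM final added right after compound; 6 hr 37 C; luciferase read at 30 min RT.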

| Structure (SMILES) | Potency | activity, negative = inhibition |
| --- | --- | --- |
| O=C(Cl)OCCOCCOC(=O)Cl | 12.2 µM (active) | – |
| CC(C)(C)N(NC(=O)c1ccc(Cl)cc1)C(=O)c1ccccc1 | – | -2.37% (inactive) |
| CN(C)c1ccc(N=O)cc1 | 24.4 µM (active) | – |
| O=C1CC[C@@]2(O)[C@H]3Cc4ccc(O)c5c4[C@@]2(CCN3CC2CC2)[C@H]1O5 | – | 30.9% [at 42.5 µM] (inactive) |
| N#CC(C#N)=Cc1ccc(O)c(O)c1 | – | 46.9% [at 42.5 µM] (inactive) |
| O=P(OCC(Br)CBr)(OCC(Br)CBr)OCC(Br)CBr (configuration not stated) | inactive | – |
| COC1=CC(=O)O[C@@H](/C=C/c2ccc3c(c2)OCO3)C1 | 8.27 µM (active) | – |
| CC(Cl)C(=O)O (configuration not stated) | – | -21.4% (inactive) |
| CCOc1cccc(C2(N3CCN(c4ccccc4)CC3)CCC(C)CC2)c1 (configuration not stated) | – | 37.2% (inactive) |
| N#CC1(N=NC2(C#N)CCCCC2)CCCCC1 | – | -4.41% (inactive) |
| Nc1ccccc1C(=O)OCCc1ccccc1 | inactive | – |
| CCC1(CC)C(=O)NC(=O)NC1=O | – | 15.2% [at 42.5 µM] (inactive) |
| Cc1cccc(C)c1NC1=NCCCS1 | – | -2.54% [at 42.5 µM] (inactive) |
| CCCN(CCOc1c(Cl)cc(Cl)cc1Cl)C(=O)n1ccnc1 | – | -2.94% (inactive) |
| O=C(O)C(F)(F)C(F)(F)C(F)(F)C(F)(F)C(F)(F)F | – | -10.5% (inactive) |
| CCN(C(C)=O)c1cccc(-c2ccnc3c(C#N)cnn23)c1 | – | -11.3% [at 42.5 µM] (inactive) |
| CC(C)(c1ccccc1)c1cc(-n2nc3ccccc3n2)c(O)c(C(C)(C)c2ccccc2)c1 | – | -2.3% [at 42.5 µM] (inactive) |
| O=C(O)CCCOc1ccc(Cl)cc1Cl | inactive | – |
| Clc1ccc(Cl)c(Cl)c1 | – | 23.3% (inactive) |
